Source: PubChem
A selection: hits, their analogues and other compounds. The true share with any hit is near 3.9%.
PLCb3 inh – inhibitors of human phospholipase C beta3 | Q01970 | Purified PLC-beta3, fluorogenic substrate, fluorescence | inhibition, % at 12.2 µM | 370,000 compounds, 0.18% hits | AID 720704; in the data active = inhibition above about 11%;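 also: 0% = median of compound wells on plate and 100% = full blocker control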
HIF act – HIF pathway transcriptional activation; U2OS HRE-luciferase reporter, luminescence; normalized: DMSO 0%, desferrioxamine 100%; 300,000 compounds, 0.32% hits; activation, % at 7.5 µM (by protocol);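 active = mean activation of at least 10% of the iron chelator positive control signal, with at least half of replicates also reaching 10%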
Yeast superoxide – yeast age-related superoxide inhibition as caloric restriction mimetic. S. cerevisiae aged cells, superoxide DHE fluorescence; hits give low values. superoxide response (% of plate mean), % at 10 µM. 330,000 compounds, 0.18% hits. AID 2690;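 active = superoxide response under a set limit, about three screen SD below normal, cut at about 65% in these data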;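 also: yeast aged for seven days with compound at 30 °C before DHE staining; 100% = average MFI of all compound-treated wells on the plate with controls excluded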
PLC-gamma1 inh – PLC-gamma1 (human) inhibition, primary screen | inhibition, % at 12.2 µM | 370,000 compounds, 0.84% hits | purified PLC-gamma1, fluorogenic substrate, fluorescence; in the data active = inhibition above about 9.5%
AHR act – activators of human aryl hydrocarbon receptor; AID 2796; P35869; activation, % at 5 µM; 320,000 compounds, 2.5% hits; AHR-responsive luciferase reporter cells, luminescence; in the data active = activation above about 47%;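 also: 0% = vehicle wells and 100% = reference agonist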
sPLA2-III inh – Inhibits HGIII-sPLA2 liposome hydrolysis, primary screen; QFRET BODIPY PC-A2 liposome hydrolysis, fluorescence; AID 743126; 370,000 compounds, 0.56% hits; inhibition, % at 12.2 µM;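 active = inhibition above mean plus 3 SD of compounds lying within the high and low control bounds, cut at about 19% in these data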;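 also: 0% = median of test compound wells and 100% = no enzyme DMSO wells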
Target sequence (Q9NZ20 whole entry, looked up): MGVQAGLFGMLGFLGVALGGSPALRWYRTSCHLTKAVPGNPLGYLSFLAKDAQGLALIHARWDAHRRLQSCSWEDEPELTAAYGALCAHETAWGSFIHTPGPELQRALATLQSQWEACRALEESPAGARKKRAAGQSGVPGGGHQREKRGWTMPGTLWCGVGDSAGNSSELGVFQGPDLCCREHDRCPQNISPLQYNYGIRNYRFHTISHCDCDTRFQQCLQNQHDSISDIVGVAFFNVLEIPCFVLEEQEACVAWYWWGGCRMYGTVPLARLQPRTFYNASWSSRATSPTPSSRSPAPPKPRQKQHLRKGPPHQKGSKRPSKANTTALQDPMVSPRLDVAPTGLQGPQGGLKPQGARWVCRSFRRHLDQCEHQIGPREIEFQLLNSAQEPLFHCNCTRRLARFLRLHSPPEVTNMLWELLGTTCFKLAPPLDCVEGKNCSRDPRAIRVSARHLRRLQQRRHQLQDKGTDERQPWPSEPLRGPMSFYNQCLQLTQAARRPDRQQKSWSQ
The depositor's hits bear a star; i = inactive; x = not tested or not shown.

SMILES	PLCb3 inh	HIF act	Yeast superoxide	PLC-gamma1 inh	AHR act	sPLA2-III inh
O=C(CN1CCCc2ccccc21)N/N=C/c1ccc(O)cc1O	-27	3	90	-24	53*	-3
COc1ccc(-c2cn3cccc(C)c3n2)cc1F	-9	2	103	-7	70*	-3
Cc1cc(NC(=O)Nc2ccccc2Cl)no1	-6	2	98	-5	22	4
CC(=O)Nc1c(C(=O)O)oc2ccccc12	0	0	98	0	8	1
NC(CSCc1ccccc1Cl)C(=O)O (stereo not given)	-7	-1	87	-2	4	9
COc1ccnc(CS(=O)c2nc3ccc(OC(F)F)cc3[nH]2)c1OC (stereo not given)	-120	x	x	-90	x	-5
CCOC(=O)c1c(S(=O)(=O)NCc2ccc(C)o2)c(C)n(C)c1C	-8	70*	104	1	2	4
CC1CCCC(C)N1C(=O)COC(=O)CCC(=O)c1ccc(F)cc1 (stereo not given)	1	x	104	-1	1	-6
O=C(O)c1ccccc1N=Nc1ccc(O)cc1	9	0	76	6	-1	3
COc1cccc(/C=C2\CC3(OC(=O)c4ccc(F)cc4)CCCN2C3)c1 (stereo not given)	-4	x	x	-4	x	-8
CCOC1=C2[C@@H](CN(S(=O)(=O)c3ccc(C)cc3)[C@H]2c2ccc(Cl)cc2)[C@H]2C(=O)N(c3ccccc3)C(=O)[C@H]2C1	0	x	x	-2	x	-5
Cn1cccc1C(=O)NC(=O)COC(=O)c1cc(S(=O)(=O)N2CCCCC2)ccc1Cl	-6	46*	108	-2	1	3
COc1ccc(NC(=O)C2CC(=O)NC(Nc3cccc(C)c3)=N2)cc1 (stereo not given)	3	-1	101	1	0	-6
COc1ccccc1/C=C/C(=O)NCCc1ccccn1	-15	4	105	-6	63*	5
C/C(=N\Nc1nc(Cl)c(Cl)cc1Cl)c1ccc(S(=O)(=O)NCc2ccco2)cc1	-30	0	80	-28	49*	-3
O=C(OCc1ccccc1)[C@H](Cc1ccccc1)NC(=O)[C@@H]1CC=C[C@@H]2CCN(Cc3ccc(Cl)cc3)C(=O)[C@@H]21	-1	x	x	0	x	-10
OCC1OC(C(N=Nc2ccccc2)=NNc2ccccc2)C(O)C1O (stereo not given)	-10	x	x	-3	x	20*
COc1cc(Br)c(/C=C/c2ccc3cccc(O)c3n2)cc1OC	-18	0	94	-7	11	-3
O=c1[nH]c(/C=C/c2cccc3ccccc23)nc2ccccc12	-16	2	105	-15	56*	-5
O=C(Cc1ccccc1)Nc1nc(=O)c2ccccc2s1	12*	0	124	2	-1	-3
NC(=O)CCn1c(C(=O)c2cc(Cl)c(N)c(Cl)c2)c2ccccc2[n+]1[O-]	1	-1	93	1	76*	2
Cc1cc(C)n(-c2nc3ccccc3c(=O)n2OCC#N)n1	-7	14*	106	-8	x	17
COC(=O)Nc1ccc(S(=O)(=O)N(C)C)cc1	3	29*	84	-1	-1	3
COc1cccc(-c2nn(C)c3sc(C(=O)N4CCN(c5ccccn5)CC4)cc23)c1	x	0	95	x	58*	x
CC(=O)Oc1cccc(C(=O)Nc2c[nH]c(=O)[nH]c2=O)c1	5	0	106	3	0	-3
SMILES	PLCb3 inh	HIF act	Yeast superoxide	PLC-gamma1 inh	AHR act	sPLA2-III inh
C/C(CC(=O)NC1CCCCC1)=N\NC(=O)c1ccccc1C	-2	0	101	0	6	-4
CN1CCN(C(CNC(=O)C(=O)Nc2ccc3c(c2)OCCO3)c2ccc(F)cc2)CC1 (stereo not given)	4	0	99	2	-2	-13
O=C1C=C(c2ccc(F)nc2)C[C@@H](c2ccc3c(c2)OCO3)C1	1	x	94	4	58*	2
COc1ccccc1-n1c(SCC(=O)Nc2cc(C)on2)nc2c([nH]c3ccccc32)c1=O	-6	0	100	-2	68*	5
CC(=O)Nc1nc(-c2ccc(Cl)cc2)ns1	1	3	90	0	84*	-13
CC(=O)Nc1sc2c(c1-c1nc(-c3ccccc3)cs1)CCN(C(C)C)C2	i	x	x	-446	x	-44
COc1cccc(/C=N/NC(=O)CSCC(=O)Nc2ccccc2)c1O	-33	17*	94	-20	11	-21
COc1ccc([N+](=O)[O-])cc1NC(=O)c1cncc(Br)c1	-1	0	94	2	70*	3
COc1cc(NC(=O)c2ccc(Cl)cc2)c(OC)cc1NC(=O)CN1CCOCC1	-5	2	110	-3	48*	-7
Clc1cccc(-c2nnc(-c3ccccc3)o2)c1	3	1	89	5	65*	1
O=c1c2cc(Cl)ccc2[nH]c(=S)n1Cc1ccco1	-8	0	106	-5	37	10
O=Nc1c2nc3ccccc3n(O)c-2c2ccccc12	-130	3	106	-111	101*	-37
COC(=O)c1cc2c(c3c4ccccc4n(S(C)(=O)=O)c13)C(=O)N(Cc1ccccc1)C2	-16	x	x	-14	x	-4
Cc1ccc(-c2csc(C(C)(O)c3cccc(F)c3)n2)cc1C (stereo not given)	-2	x	x	-1	x	-12
CCCc1cc(=O)[nH]c(Nc2ccc3c(c2)OCCO3)n1	-1	-1	100	2	71*	-2
O=C(CSc1nc2ccccc2c(=O)[nH]1)Nc1ccc(Br)cc1	-13	38*	x	-1	15	1
CCCNc1nc(C)nc2c1cnn2CCc1ccccc1	-2	1	86	3	68*	0
CCC(C)Nc1nc(C)nc2c1nnn2Cc1ccccc1 (stereo not given)	2	x	x	4	x	0
COC(=O)c1ccc(/C=C/C(=O)OCC(=O)Nc2sccc2C(N)=O)cc1	x	x	76	x	1	x
Cc1ccc(OCc2ccccc2Br)c([N+](=O)[O-])n1	-2	1	100	2	4	6
CCN(CC)S(=O)(=O)c1ccc(N/N=C/c2ccc(O)cc2O)nc1	-72	117*	102	-60	-3	-71
Cc1ccc(S(=O)(=O)N(C)C)cc1NC(=O)C1CCCCN1S(=O)(=O)c1ccccc1 (stereo not given)	-10	x	100	-2	2	6
